The results in this text go back to PubChem BioAssay.

Active and inactive are the calls of the source.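 How the source made its calls, unless noted: active means fluorescence slope higher than the sample average by over 3 SD (cut at about -0.22 in these data, passing the limit was not always enough); inactive means the rest.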

A short description of assay [1]: inhibitors of TNFa-induced NFkB p65 translocation, primary screen, imaging, HUVEC, MLSMR starter and 10KST1 sets (AID 438;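 active means inhibition above 20% together with a positive visual image hit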;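 further: compound added about 3h40 before a 20 min TNFalpha stimulation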;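 on inhibition: signal is the nuclear over cytoplasmic p65 intensity ratio per well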). The settings on record: HUVEC TNFa-induced p65 nuclear translocation; cell count: measured here: nuclei count (cytotoxicity indicator), at 2.08 µM unless noted; inhibition: at 2 µM, stronger effect = higher value unless noted.
Assay [2] in a line: inhibitors of E-selectin induction by TNFa, primary screen, imaging, HUVEC, immunofluorescence, MLSMR starter and 10KST1 sets (AID 487;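 active means visually confirmed hit in the image check and inhibition above 20%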;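 on inhibition: signal is fraction of cell area covered by stained E-selectin grains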;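 on nuclei count: 100% = median nuclei count of all wells on the same plate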). Particulars: HUVEC TNFalpha-induced E-selectin immunofluorescence imaging, at 2 µM; inhibition: stronger effect = higher value; nuclei count: measured here: cell number, toxicity.
Assay [3] in a line: DUSP6 inhibitors restoring Erk phosphorylation by chemical complementation, primary imaging in DUSP6-transfected HeLa (AID 609;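 active means compounds giving at least 50% inhibition in the cell-based MKP-3 phosphatase rescue imaging test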;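 on inhibition: phospho-Erk level distribution per well compared with pooled transfected vehicle control wells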). The settings on record: HeLa MKP-3 transfected, phospho-Erk imaging KS statistic, at 10 µM.
Assay [4] deals with Dual specificity protein phosphatase 6 (Homo sapiens) (UniProt Q16828). The description is as above. Particulars: HeLa MKP-3 transfected, phospho-Erk imaging KS statistic, at 10 µM, stronger effect = higher value.
Dual specificity protein phosphatase 6 (Homo sapiens), sequence (Q16828 whole entry, looked up): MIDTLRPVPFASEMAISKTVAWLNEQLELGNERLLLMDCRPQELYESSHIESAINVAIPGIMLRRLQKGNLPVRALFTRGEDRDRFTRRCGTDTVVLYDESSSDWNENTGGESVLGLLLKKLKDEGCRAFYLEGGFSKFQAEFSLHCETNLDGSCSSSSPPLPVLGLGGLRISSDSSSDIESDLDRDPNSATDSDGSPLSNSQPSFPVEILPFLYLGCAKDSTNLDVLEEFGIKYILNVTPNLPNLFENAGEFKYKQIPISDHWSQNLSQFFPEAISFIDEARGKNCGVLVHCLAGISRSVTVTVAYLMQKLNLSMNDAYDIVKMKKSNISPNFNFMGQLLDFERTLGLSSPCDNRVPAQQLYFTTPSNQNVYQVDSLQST
The target in assay [5] is Voltage-gated potassium channel subunit beta-2 (Rattus norvegicus) (UniProt P62483). As to the kind of experiment: KvBeta enzyme negative modulators, primary screen, biochemical, NADPH fluorescence (AID 622).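 Further: slope of raw intensity against log time taken from 70 to 1610 s.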 The settings on record: recombinant KvBeta, 4-cyanobenzaldehyde reduction, at 10 µM, stronger effect = higher value.
Voltage-gated potassium channel subunit beta-2 (Rattus norvegicus), sequence (P62483 whole entry, looked up): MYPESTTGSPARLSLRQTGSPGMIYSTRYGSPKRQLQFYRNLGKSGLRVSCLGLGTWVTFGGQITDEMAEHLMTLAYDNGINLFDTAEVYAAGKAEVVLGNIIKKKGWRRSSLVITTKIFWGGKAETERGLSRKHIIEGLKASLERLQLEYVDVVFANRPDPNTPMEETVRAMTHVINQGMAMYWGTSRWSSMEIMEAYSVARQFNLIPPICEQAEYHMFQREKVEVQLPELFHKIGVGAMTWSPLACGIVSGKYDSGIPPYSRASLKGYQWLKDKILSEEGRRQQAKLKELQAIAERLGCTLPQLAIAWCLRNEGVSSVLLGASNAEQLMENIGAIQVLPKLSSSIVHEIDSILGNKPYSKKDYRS
For assay [6] the target is unchanged. As to the kind of experiment: KvBeta positive modulators, primary screen, biochemical, NADPH fluorescence (AID 623;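 active means NADPH fluorescence slope more negative than the mean of all samples by about 3 SD, 99.7% confidence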;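 further: fluorescence intensity change per second fitted from 20 to 320 s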). The settings on record: Recombinant KvBeta, NADPH fluorescence decrease slope, 10 min; at 10 µM; stronger effect = lower value.
The target in assay [7] is Muscarinic acetylcholine receptor M4 (Homo sapiens) (UniProt P08173). Description: compounds altering M4/GIRK thallium flux, either direction, primary screen, M4 allosteric agonist project, cell-based, HEK293 M4/GIRK, BTC-AM (AID 625;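 active means fluorescence slope after compound addition differing from the mean of all tested samples at 99.7% confidence, mostly higher but some lower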;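 further: thallium influx through GIRK channels coupled to M4 in HEK293 cells with BTC-AM dye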). Particulars: at 10 µM, actives lie on both sides.
Muscarinic acetylcholine receptor M4 (Homo sapiens), sequence (P08173 whole entry, looked up): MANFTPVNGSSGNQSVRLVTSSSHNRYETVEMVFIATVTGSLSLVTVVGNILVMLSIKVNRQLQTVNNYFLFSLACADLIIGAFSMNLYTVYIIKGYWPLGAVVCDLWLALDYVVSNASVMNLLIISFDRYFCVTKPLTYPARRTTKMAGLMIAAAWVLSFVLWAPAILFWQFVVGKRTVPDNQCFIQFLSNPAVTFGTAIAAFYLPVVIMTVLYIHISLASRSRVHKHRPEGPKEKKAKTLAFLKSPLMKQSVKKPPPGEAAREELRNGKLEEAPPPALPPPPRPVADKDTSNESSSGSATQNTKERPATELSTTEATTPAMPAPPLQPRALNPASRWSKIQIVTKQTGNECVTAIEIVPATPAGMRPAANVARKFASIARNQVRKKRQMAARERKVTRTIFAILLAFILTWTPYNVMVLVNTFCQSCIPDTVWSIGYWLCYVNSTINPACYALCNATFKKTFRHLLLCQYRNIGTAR
Assay [8] can be described thus: inhibitors of larval lipid processing in zebrafish, primary screen, whole organism, PED6 fluorescence, gall bladder and intestine (AID 686;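 active means a full or partial loss of lipid-probe fluorescence in the fish gall bladder, intestine or both, judged by eye; inactive means no fluorescence loss, or compound toxic to the fish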;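 further: larvae 5 to 7 days old with five fish per well; signal comes from phospholipase A2 cleavage of quenched PED6 carried via bile; overnight exposure to compound and PED6 before scoring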). The settings on record: Zebrafish larvae PED6 lipid processing, fluorescence scoring.
A short description of assay [9]: inhibitors of Chlamydomonas gravitaxis, primary screen, whole organism, Chlamydomonas reinhardtii, WT vs cilia-less mutant, absorbance, 96-well (AID 463189;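 active means inhibition at or above 50% relative to wild type and mutant plate controls; inactive means inhibition below 50%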;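 further: 0% = wild type cc124 cells in DMSO and 100% = ciliumless bld1 mutant cells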). The settings on record: OD600 absorbance, 2 days, at 10 µM, stronger effect = higher value.
Assay [10] is described as follows: inhibitors of mutant huntingtin aggregation, primary screen, imaging, exon1htt(103Q)mCFP cells, high-content imaging (AID 483;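 active means visual image review flags a hit and inhibition of aggregation exceeds 20%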;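 further: compound exposure lasted 3 days before fixation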;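 on nuclei count: percent of the per-plate median nuclei count of sample wells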). Particulars: exon1htt(103Q)mCFP cell line, aggregate imaging, at 2 µM; inhibition of aggregation: stronger effect = higher value; nuclei count: measured here: cell count, toxicity.
Assay [11] has as its target Alpha-2C adrenergic receptor (Homo sapiens) (UniProt P18825). As to the kind of experiment: modulators of alpha2C/GIRK thallium flux, primary screen, cell-based, HEK293 alpha2C/GIRK1/2 (AID 624;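 active means fluorescence slope after compound addition differing from the mean of all screened samples at 99.7% confidence, in either direction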;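 further: slope of fluorescence ratio to pre-addition baseline per second over 15 to 24 s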). Particulars: thallium flux BTC fluorescence, at 10 µM, actives lie on both sides.
The nature of assay [12]: inhibitors of Sendai virus-induced IRF3 signaling, primary screen, TLR/RLR signaling modifier project, cell-based, Sendai virus stimulus, luciferase, 10K MLSCN set (AID 602276;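 active means inhibition at or above 50% at 10 µM; inactive means inhibition below 50%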;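 further: firefly luciferase from ISG56 promoter only with Renilla not read in this screen; 0% = Sendai virus plus DMSO and 100% = medium plus DMSO without virus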). Particulars: HEK293 RL24 IRF3 luciferase reporter, at 10 µM, stronger effect = higher value. (In general: Reporter assays use an easily measured gene product as a stand-in for the process of interest.)
The nature of assay [13]: inhibitors of poly I:C-induced TLR3 signaling, primary screen, cell-based, poly I:C stimulus, luciferase, 10K MLSCN set (AID 602277;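 active means inhibition of the reporter signal at or above 50%; inactive means inhibition below 50%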). The settings on record: HEK293-TLR3 RL24 IRF3 luciferase reporter, at 10 µM, stronger effect = higher value.
The mark [14] stands for this setting: measured here: cell density z-score.
Where [15] appears, read: measured here: nuclear c-Myc green intensity z-score.
Where [16] appears, read: measured here: nuclear pErk red intensity z-score, stronger effect = higher value.

Alpha-2C adrenergic receptor (Homo sapiens), sequence (P18825 whole entry, looked up): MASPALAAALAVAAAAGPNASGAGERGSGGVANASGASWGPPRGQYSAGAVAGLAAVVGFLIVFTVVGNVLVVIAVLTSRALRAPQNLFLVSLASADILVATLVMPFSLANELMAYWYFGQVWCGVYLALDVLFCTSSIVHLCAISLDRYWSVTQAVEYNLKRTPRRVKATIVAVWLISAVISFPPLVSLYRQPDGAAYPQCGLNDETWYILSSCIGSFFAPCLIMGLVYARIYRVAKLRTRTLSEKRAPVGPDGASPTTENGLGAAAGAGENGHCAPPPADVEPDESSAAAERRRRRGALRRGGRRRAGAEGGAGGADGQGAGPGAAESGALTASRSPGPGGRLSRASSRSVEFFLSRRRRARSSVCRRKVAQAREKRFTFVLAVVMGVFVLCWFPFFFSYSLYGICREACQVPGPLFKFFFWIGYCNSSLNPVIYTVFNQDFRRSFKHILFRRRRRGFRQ

Compound `O=C(c1ccco1)C12CN3CN(CN(C3)C1)C2` gave a cell count in assay [1] of 403. In addition, the inhibition (commonly the drop in the measured response relative to a control, in per cent) in [1] is -7% (inactive); in [2] it was -98.3% (inactive); in [4], 17.4% (inactive); in assay [9], -4.37% (inactive). The same compound yielded a nuclei count in [2] of 165%. Moreover, the figures for the z-score in assay [3] (setting [14]), in assay [3] (setting [15]) and in [3] (setting [16]) were -0.216, 0.212 and 0.209, respectively. Further, the fluorescence slope in assay [5] is -0.431 (inactive); in assay [7], 0.00486 (inactive). For the same compound, in assay [6], the NADPH fluorescence slope is -0.000115 (inactive). Also, the result in assay [8] was inactive.
In assay [1], `CN(C)CCOC(=O)c1cn(Cc2ccccc2)c2ccccc12` yielded a cell count of 639. In addition, the inhibition in assay [1] was -9.5% (inactive); in assay [2] it was -111% (inactive); in assay [4], -6.06% (inactive); in [9], 37% (inactive). The nuclei count in assay [2] was found to be 182%. Besides, the z-score in [3] (setting [14]) is 1.72; in assay [3] (setting [15]) it was -0.185; in assay [3] (setting [16]), -0.202. The fluorescence slope is -0.507 (inactive) in assay [5] and 0.00681 (inactive) in assay [7]. The NADPH fluorescence slope in [6] was -6.8e-05 (inactive). Moreover, the outcome in [8] was inactive.
Regarding `Cc1ccccc1-n1c(O)c(C=NCCN2CCOCC2)c(=O)[nH]c1=O`, the cell count in assay [1] is 335. Moreover, the inhibition in assay [1] is -9.5% (inactive); in assay [2] it was -110% (inactive); in [12], 1.33% (inactive); in [13] it was -0.798% (inactive). The inhibition of aggregation in assay [10] is -8.6% (inactive). Besides, the values for the nuclei count in assay [10] and in [2] were 138% and 135%, respectively. The fluorescence slope in [5] is -0.432 (inactive). In assay [6], the NADPH fluorescence slope was -2.7e-05 (inactive). Moreover, the slope in assay [11] was 0.00516 (inactive).
As for `OC(c1ccc(F)cc1)C(c1ccccc1)N1CCOCC1` (centres undefined), in assay [1], the cell count was found to be 679. The inhibition was 2.9% (inactive) in [1], 8% (inactive) in assay [2], -13.3% (inactive) in assay [4] and -7.5% (inactive) in [9]. The same compound showed a nuclei count in assay [2] of 153%. For the same compound, the z-score in assay [3] (setting [14]) was -0.0994; in assay [3] (setting [15]), 1.62; in assay [3] (setting [16]), 0.344. The fluorescence slope was -0.427 (inactive) in [5] and 0.00525 (inactive) in assay [7]. The NADPH fluorescence slope in [6] is -3.5e-05 (inactive). In addition, the result in [8] was inactive.
Compound `CNC(=O)N(C)c1nnc(C(C)(C)C)s1` returned a cell count in assay [1] of 642. The inhibition in assay [1] was -6.4% (inactive); in assay [2] it was -26% (inactive); in [4], 11.9% (inactive); in [9], 119% (active). The compound also returned a nuclei count in assay [2] of 73.8%. Further, the z-score in assay [3] (setting [14]) is -3.07; in [3] (setting [15]), 0.0042; in assay [3] (setting [16]), -1.4. The fluorescence slope is -0.502 (inactive) in assay [5] and 0.00657 (inactive) in assay [7]. Further, the NADPH fluorescence slope in [6] was -9.9e-05 (inactive). In addition, the call in [8] was inactive.
`Cc1c(N=Cc2c(O)n(Cc3ccco3)c(=O)[nH]c2=O)c(=O)n(-c2ccccc2)n1C`: in assay [1], the cell count is 591. Further, the inhibition in assay [1] was -1.8% (inactive); in assay [2], -156% (inactive); in [4] it was 11.4% (inactive); in assay [9], 11.7% (inactive). For the same compound, in [2], the nuclei count was found to be 133%. For the same compound, the z-score in [3] (setting [14]) was 0.39; in [3] (setting [15]), 0.06; in assay [3] (setting [16]) it was -0.372. The fluorescence slope in [5] is -0.492 (inactive); in assay [7], 0.00411 (inactive). For the same compound, the NADPH fluorescence slope in assay [6] is -0.000124 (inactive). Further, the result in [8] was inactive.
Take `COc1ccc2c(c1OC)C(=O)OC2c1c(O)n(C2CCCCC2)c(=O)[nH]c1=O` (centres undefined): the cell count in assay [1] was found to be 572. Also, the inhibition is -9.7% (inactive) in assay [1], -2.8% (inactive) in assay [2], 15.9% (inactive) in assay [4] and 6.27% (inactive) in assay [9]. Also, the nuclei count in assay [2] came out at 150%. The z-score came out at 0.755 in assay [3] (setting [14]), 0.301 in assay [3] (setting [15]) and 0.433 in assay [3] (setting [16]). Moreover, the fluorescence slope in assay [5] is -0.379 (inactive); in assay [7], 0.00555 (inactive). The NADPH fluorescence slope in [6] was -7.1e-05 (inactive). The call in assay [8] was inactive.
